High-throughput results from PubChem.
FBW7 activator: human FBW7 E3 ligase activation, primary screen. hit rate 0.13% among 650,000. normalized activity (activation), % at 26.1 µM. AlphaScreen FBW7–phospho-cyclin E peptide binding, activator screen. Q969H0. AID 1259310; in the data active = normalized activity above about 1.9%;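 also: purified mutant Fbw7 with reduced substrate affinity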
TEAD-YAP block: TEAD-YAP interaction inhibition; HEK-TIYL cells, TEAD-Gal4/YAP UAS-luciferase luminescence; AID 1259422; inhibition, % at 9.12 µM; hit rate 1.4% among 640,000; in the data active = inhibition above about 32%;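 also: 0% = median of test compound wells and 100% = reference inhibitor wells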
GPR151 activ: activates the human receptor GPR151; Q8TDV0; PathHunter beta-arrestin GPR151 cells, luminescence; activation, % at 11.2 µM; hit rate 1% among 650,000; in the data active = activation above about 4.9%;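 also: 0% = median of compound wells and 100% = cells with positive control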
MITF inh: inhibitors of human MITF; O75030; AlphaScreen MITF homodimerization, bead proximity signal; inhibition, % at 2.6 µM; hit rate 0.91% among 650,000; in the data active = inhibition above about 50%;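 also: 0% = vehicle wells with protein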
Target sequence (O75030 whole entry, looked up): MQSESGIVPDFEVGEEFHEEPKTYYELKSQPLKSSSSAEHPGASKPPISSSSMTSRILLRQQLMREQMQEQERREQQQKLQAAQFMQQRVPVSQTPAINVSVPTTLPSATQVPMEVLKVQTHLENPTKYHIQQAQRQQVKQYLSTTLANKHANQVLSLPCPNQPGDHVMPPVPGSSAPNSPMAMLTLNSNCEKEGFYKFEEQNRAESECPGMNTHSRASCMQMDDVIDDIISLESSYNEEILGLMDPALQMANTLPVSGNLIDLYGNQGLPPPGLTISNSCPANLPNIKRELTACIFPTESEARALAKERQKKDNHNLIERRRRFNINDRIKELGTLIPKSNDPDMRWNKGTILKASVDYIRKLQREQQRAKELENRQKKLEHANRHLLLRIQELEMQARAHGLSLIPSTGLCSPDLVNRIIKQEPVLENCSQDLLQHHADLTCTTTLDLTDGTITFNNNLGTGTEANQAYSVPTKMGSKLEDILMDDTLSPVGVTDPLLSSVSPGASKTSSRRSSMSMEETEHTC
MITF confirm: confirmation of human MITF inhibitors | shares compounds with MITF inh | inhibition, % at 2.6 µM | AlphaScreen MITF homodimerization, biotin/His-MITF beads | hit rate 16% among 4,700 | AID 1259372;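 active = inhibition above a cutoff derived from the DMSO control wells, cut at about 28% in these data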;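 also: 0% = MITF dimer wells with DMSO only; inhibitors lower the bead chemiluminescence by keeping MITF from dimerizing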
AS interf DR: optically interferes with AlphaScreen signal in dose response; shares compounds with MITF inh; AlphaScreen optical interference counterscreen, cell-free; IC50, µM; hit rate 6% among 480; call rule not given here
AlphaScreen intf2: AlphaScreen optical interference, counter-screen; inhibition, % at 2.6 µM; AID 1259376; shares compounds with MITF inh; LysRS AlphaScreen counterscreen, signal interference, triplicate; hit rate 7.6% among 4,700;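 active = inhibition above a cutoff derived from the DMSO control wells, cut at about 30% in these data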
Numbers without * were called inactive; . = no result shown. Rows were chosen to be rich in hits. Some 3.5% of all compounds tested hit in one or more screens of this group.

SMILES | FBW7 activator | TEAD-YAP block | GPR151 activ | MITF inh | MITF confirm | AlphaScreen intf2 | others
COc1ccc(CN2CCN(Cc3cccc(Cl)c3)CC2)cc1 | -0.1 | 5.9 | 1.4 | 82.5* | 19.4 | 14.2
Cc1cc(-c2[nH]nc3c2C(c2ccc(F)cc2)C(C#N)=C(N)O3)c(C)s1 (stereo unspecified) | 0.2 | -0.3 | 0.3 | 9.6 | . | .
CCc1ccc(CN2CCN(Cc3ccccc3OC)CC2)cc1 | -0.2 | -2.8 | 0.1 | 72.5* | 15.8 | 18.0
Cc1ccc(OCC(=O)N2CCN(Cc3cccc(C)c3)CC2)cc1 | 0.0 | 7.6 | 0.5 | 51.2* | 1.4 | 2.6
CN1CCN(Cc2ccc(C(F)(F)F)cc2)CC1 | 0.0 | 0.9 | -0.3 | 56.3* | -0.3 | 3.0
COc1ccc(O)c(CN2CCN(Cc3ccccc3Br)CC2)c1 | -0.2 | -12.4 | -0.1 | 49.8 | . | .
Clc1cccc(CN2CCN(Cc3ccccc3Br)CC2)c1 | -0.1 | -6.2 | -1.1 | 77.4* | 9.4 | 4.3
CC(C)N1CCN(Cc2cccnc2)CC1 | -0.1 | 12.6 | 0.4 | 73.8* | 4.2 | 7.4
O=c1c2ccccc2nc(-c2ccc([N+](=O)[O-])cc2)n1-c1cccc(I)c1 | -0.1 | 6.8 | -0.1 | 2.0 | . | .
CNc1ccc(C)cc1C(=O)c1cccc(Br)c1 | -0.1 | -4.2 | 0.7 | 2.4 | . | .
COc1cccc(N2CCN(Cc3cccc([N+](=O)[O-])c3)CC2)c1 | -0.1 | -9.5 | 0.5 | 51.3* | 3.9 | 4.4
CCOC(=O)C1C2NC(=S)N(c3ccc(CC)cc3)C1(C)Oc1c(OCC)cccc12 (stereo unspecified) | -0.4 | 5.2 | -1.0 | 54.2* | 41.7* | 27.1 | AS interf DR=>5.53
COc1ccc(CN2CCN(Cc3cccc(Cl)c3)CC2)cc1Br | 0.1 | 4.2 | -0.5 | 67.9* | 38.9* | 1.6 | AS interf DR=>6.11
CC(C)N1CCN(Cc2ccccc2Cl)CC1 | -0.1 | 4.7 | 1.3 | 72.6* | -12.4 | -2.5
CC(C)N1CCN(Cc2cccc([N+](=O)[O-])c2)CC1 | 0.1 | -20.3 | 1.2 | 67.4* | 3.7 | 10.3
CSc1ccc(CN2CCN(C)CC2)cc1 | -0.1 | 3.0 | 0.8 | 20.8 | . | .
OC12CC(C3COC1O3)n1nc(-c3ccncc3)nc1N2 (stereo unspecified) | 0.1 | 2.7 | -0.1 | 4.0 | . | .
Cc1cccc(OCC(=O)N2CCN(Cc3cccc(Br)c3)CC2)c1 | 0.0 | -0.1 | -0.6 | 61.2* | 35.0* | 15.6 | AS interf DR=>6.48
O=c1c2ccccc2nc(/C=C/c2ccc(Br)cc2)n1-c1ccccc1O | 0.1 | -4.8 | 0.1 | -12.3 | . | .
O=C(c1ccncc1)N1CCN(C2CC3CCC2C3)CC1 (stereo unspecified) | -0.1 | -3.6 | 2.1 | 63.6* | 0.6 | 14.0
CN1CCN(Cc2cccc3ccccc23)CC1 | -0.2 | 11.8 | -0.4 | 38.8 | . | .
COc1ccc(-n2c(C(C)Oc3ccc(Cl)cc3)nc3ccccc3c2=O)cc1 (stereo unspecified) | 0.5 | 3.6 | 0.6 | -3.3 | . | .
COc1cccc(CN2CCN(Cc3ccccc3Br)CC2)c1 | 0.0 | -6.2 | -0.5 | 72.8* | 6.3 | 15.5
CCC(C)N1CCN(Cc2ccc(OC)c(OC)c2)CC1 (stereo unspecified) | 0.1 | 8.4 | -0.2 | 64.0* | 2.3 | 10.2
Cc1ccc(CN2CCN(Cc3ccc4c(c3)OCO4)CC2)cc1 | 0.1 | 0.9 | -1.1 | 45.9 | . | .
SMILES | FBW7 activator | TEAD-YAP block | GPR151 activ | MITF inh | MITF confirm | AlphaScreen intf2 | others
Cc1c(/C=N/O)c2cc([N+](=O)[O-])ccc2n1C | 0.0 | 10.3 | -0.1 | 19.8 | . | .
N/C(=N\[N+](=O)[O-])N/N=C\c1ccc(-c2ccc(O)c(C(=O)O)c2)o1 | -0.9 | -8.2 | -0.8 | 74.6* | 79.1* | 10.9 | AS interf DR=>6.48
O=C(Cc1ccccc1)N1CCN(Cc2cccc(Cl)c2)CC1 | -0.3 | 15.1 | -1.1 | 45.5 | . | .
CCC(C)N1CCN(Cc2cc(OC)ccc2OC)CC1 (stereo unspecified) | 0.1 | -6.9 | 0.6 | 56.6* | -2.3 | 2.8
COc1ccc(CN2CCN(C(=O)Cc3ccccc3)CC2)cc1Br | -0.3 | 8.0 | -0.4 | 52.8* | 15.3 | 22.0
O=c1c2ccccc2nc(/C=C/c2ccccc2)n1-c1ccc(F)cc1 | 0.6 | 1.4 | -0.6 | 2.7 | . | .
Cc1ccc(CC(=O)N2CCN(Cc3ccc4c(c3)OCO4)CC2)cc1 | -0.1 | -1.4 | 2.0 | 11.1 | . | .
OCCN1CCN(Cc2ccc(Cl)cc2Cl)CC1 | 0.0 | 8.3 | -0.3 | 50.9* | 1.9 | 1.2
COc1ccccc1CN1CCN(Cc2ccc(C)cc2)CC1 | -0.3 | 8.2 | 0.3 | 76.3* | 3.2 | 7.7
CSc1ccc(CN2CCN(Cc3cccc(Cl)c3)CC2)cc1 | -0.3 | 2.1 | 0.0 | 67.0* | 18.6 | 20.2
CN1CCN(Cc2coc3ccccc3c2=O)CC1 | 0.1 | 55.5* | 3.1 | 51.4* | 0.8 | 8.0
COCCn1nnnc1CN1CC=C(c2ccc(F)cc2)CC1 | -0.1 | -4.9 | -0.2 | 5.7 | . | .
COc1ccccc1CN1CCN(Cc2ccccc2)CC1 | -0.1 | -6.6 | -0.2 | 87.9* | 9.1 | 11.1
OCCN1CCN(Cc2cccc(Cl)c2Cl)CC1 | -0.1 | -7.5 | -1.2 | 65.2* | -1.7 | -0.1
CCC(C)N1CCN(Cc2ccc(OC)cc2)CC1 (stereo unspecified) | 0.3 | -0.9 | -1.3 | 69.1* | 1.4 | 11.5
O=C1[C@H]2CN(Cc3ccccn3)CCN2C(=O)[C@H]2CCCN12 | -0.3 | 13.1 | -0.1 | -0.7 | . | .
CC(C)N1CCN(Cc2ccccc2C(F)(F)F)CC1 | -0.1 | 5.7 | 0.2 | 60.9* | -6.7 | -5.8
CNC1(c2nnnn2-c2cccc(C)c2)CCCCC1 | -0.1 | -1.1 | -0.9 | 3.7 | . | .
COc1ccc(C(=O)OC2CC3CCC(C2)N3)cc1OC (stereo unspecified) | 0.0 | 16.8 | 0.2 | 7.6 | . | .
O=[N+]([O-])c1cccc(CN2CCN(Cc3ccc(F)cc3)CC2)c1 | 0.1 | 5.3 | -0.2 | 65.7* | -15.7 | -4.6
OCCN1CCN(Cc2cccc(Cl)c2)CC1 | 0.8 | 3.0 | -0.6 | 83.4* | 1.2 | 3.8
O=[N+]([O-])c1ccc(NCC(c2ccco2)N2CCCCC2)c2ccncc12 (stereo unspecified) | 0.2 | 0.2 | -0.8 | 2.2 | . | .
CC1(C)C(C(=O)Nc2cccc3ccccc23)C1(C)C | 0.0 | 1.6 | 0.1 | 2.9 | . | .
Cc1ccc(Cn2cccc(C(=O)Nc3cc(Cl)ccc3C#N)c2=O)cc1 | 0.1 | 1.4 | 0.0 | -8.9 | . | .
Fc1ccc(CN2CCN(Cc3cccc(F)c3)CC2)cc1 | -0.2 | -2.5 | -0.7 | 44.7 | . | .
Nc1ccc2c(c1)Cc1cc(N)ccc1-2 | -0.1 | -2.2 | -0.9 | 7.9 | . | .
Cc1cccc(-n2c(-c3ccccc3)nc3ccccc3c2=O)c1 | 0.1 | 5.8 | -0.7 | 17.6 | . | .
COc1ccc(CN2CCN(Cc3ccc(F)cc3)CC2)cc1 | -0.2 | -0.7 | 0.2 | 77.9* | 0.3 | 12.4
O=C1NC(=S)NC(=O)C1=Cc1cn(-c2ccccc2)nc1-c1cc2ccccc2oc1=O | 0.7 | 5.9 | 0.6 | 9.8 | . | .
COc1ccc(CN2CCN(CCO)CC2)cc1OC | 0.1 | -1.0 | 0.2 | 13.6 | . | .
